Assay results as given in PubChem BioAssay (NCATS).
Results filed as inconclusive are left out. Activity calls are given as the source filed them. The call rests on the fitted dose curve; in most records, active means well fitted curve in the direction sought with a large enough effect; inconclusive means small, poorly fitted or top-dose-only effect, or another doubt; inactive means no such curve, though single readings can be large; an effect the other way counts as inactive or inconclusive.

How the values were obtained:
[1] = qHTS to identify inhibitors of the type 1 interferon - major histocompatibility complex class I in skeletal muscle: primary screen against the NCATS Pharmaceutical Collection (AID 1347407);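 further: luminescence of HiBiT knocked into endogenous HLA-B as interferon-induced MHC class I level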
Procedure, shortened: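 Cells were seeded with 4 ng/ml IFN-beta, incubated 1 h, then dosed with compounds over eight 1:5 steps up to 46 uM final. After 24 h at 37 C, HiBiT lytic reagent was added and luminescence read after 10 min lysis in the dark.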

[2] = target: Protein phosphatase 1D (Homo sapiens) (UniProt O15297); assay: RapidFire Mass Spectrometry qHTS Assay for Modulators of WT P53-Induced Phosphatase 1 (WIP1) (AID 1347424);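 further: amount of dephosphorylated VEPPL-S-QETFS peptide product formed by WIP1; series mostly up to about 63 µM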
Procedure, shortened: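 RapidFire mass spectrometry measured dephosphorylated peptide after 5 min room-temperature reaction of 2 uM VEPPL-pS-QETFS with 10 nM WIP1 (50 mM Tris-HCl pH 7.5, 30 mM MgCl2, 0.1 mM EGTA, BSA), following 1 hr compound preincubation; 1 uM isotope-labelled product standard.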

[3] = target: Protein phosphatase 1D (Homo sapiens) (UniProt O15297); assay: Rhodamine-PBP qHTS Assay for Modulators of WT P53-Induced Phosphatase 1 (WIP1) (AID 1347425)
Procedure, shortened: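 WIP1 (5 nM final) was preincubated with compound for 1 hour at room temperature. It then dephosphorylated 10 uM VEPPL-pS-QETFS peptide in Tris-HCl pH 7.5 with 30 mM MgCl2. Released Pi was detected by 10 uM Rh-PBP fluorescence (ex 525/em 598 nm) read at 1-min intervals for 11 min, as delta f1 - f0.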

[4] = Primary qHTS for inhibitors of La Crosse Virus (LACV) - induced cell death in SH-SY5Y cells (AID 1508616);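 further: top concentration of the series differs between compounds; higher means more rescue of cells from virus-induced death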
Procedure, shortened: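 Rescue of virus-induced death was read as ATPLite luminescence after 6 days at 37C, scaled between DMSO wells with LACV and without virus. Cells were SH-SY5Y, 6000/well, infected at 0.01 MOI after compound addition.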

[5] = target: Calcium and integrin-binding protein 1 (Homo sapiens) (UniProt Q99828); assay: Primary qHTS for Identification of Calcium Integrin Binding Protein 1 (CIB1) Competitor (AID 1508620);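 further: GST tagged CIB1 binding a fluorescein labelled alphaIIb integrin peptide tracer; top concentration of the series differs between compounds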
Procedure, shortened: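 CIB1-GST (1 uM final) and compound incubated 15 min at room temperature before adding FITC-alphaIIb peptide tracer (100 nM final). Competition for binding read by fluorescence polarization (ex 480, em 540) after another 15 min at room temperature.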

[6] = qHTS to identify inhibitors of the type 1 interferon - major histocompatibility complex class I in skeletal muscle: primary screen against the NCATS Mechanism Interrogation Plate v5.0 (MIPE) Libary (AID 1347411); further: nearly all actives have a fitted effect of over 65% in size
Procedure, shortened: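 Luminescence from CRISPR HiBit-tagged endogenous HLA-B in human myoblasts reported MHC class I level after 24 h of IFN-beta (4 ng/ml) plus compound. Compounds ran as 11-point 1:3 series, top 46 uM final.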

[7] = qHTS for Activators of p53 Stress Response Pathway screened against the NCATS CANVASS Library (AID 1347388)
Procedure, shortened: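 Beta-lactamase reporter driven by p53 response elements in HCT-116 cells, read as the 460 nm/530 nm emission ratio after CCF4 loading, following 16 h of exposure to an 11-point series. Cell viability was measured in the same wells by CellTiter-Glo luminescence.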

[8] = qHTS assay for small molecule disruptors of mitochondrial membrane potential screened against the NCATS CANVASS Library (AID 1347389); further: series mostly up to about 46 µM; nearly all actives have a fitted effect of over 60% in size
Procedure, shortened: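 Mitochondrial membrane potential in HepG2: 1 h compound treatment (11-point concentration series), 30 min m-MPI dye at 37C, then dual fluorescence of J-aggregates (ex 540/em 590) and monomers (ex 490/em 535); lower red/green ratio indicates depolarization.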

[9] = Secretion counterscreen for inhibitors of the SERCaMP assay screened against the NCATS CANVASS Library (AID 1347390);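 further: light from luciferase secreted into medium read as a measure of general secretion; series mostly up to about 77 µM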
Procedure, shortened: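 Counterscreen identifying compounds that disrupt secretion, using SH-SY5Y cells with a constitutively secreted Gaussia luciferase reporter. A 20 h compound exposure (top 77 uM) precedes luminescent detection with coelenterazine.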

[10] = qHTS for activators of Nrf2/ARE signaling pathway screened against the NCATS CANVASS Library (AID 1347391); further: nearly all actives have a fitted effect of over 60% in size
Procedure, shortened: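 Eleven-point qHTS, 16 h treatment of HepG2 cells carrying an ARE-driven beta-lactamase reporter; CCF4 ratio read (405 nm excitation, 460 and 530 nm emission), with CellTiter-Glo ATP luminescence for viability.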

[11] = qHTS for activators of dead-cell proteases activity screened against the NCATS CANVASS Library (AID 1347392);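 further: luminescence from protease leaking out of membrane-damaged cells cleaving impermeant substrate; rising signal means more cytotoxicity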
Procedure, shortened: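 Luminescent dead-cell protease readout (AAF-aminoluciferin, 15 min, room temperature) after 5 h compound treatment of HepG2 cells (2000/well, pre-attached 18 h). Eleven concentrations.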

[12] = qHTS for inhibitors of ER calcium dysfunction: SERCaMP assay screened against the NCATS CANVASS Library (AID 1347393);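 further: series mostly up to about 77 µM; lower secreted reporter signal means inhibitor of ER calcium depletion; nearly all actives have a fitted effect of over 40% in size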
Procedure, shortened: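 Thapsigargin-induced ER calcium depletion drives GLuc-SERCaMP secretion from SH-SY5Y cells; compounds given 16 h beforehand were scored by lowered coelenterazine luminescence after 4 h challenge.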

[13] = Vero-766 cells viability qHTS against the NCATS CANVASS Library: Counterscreen for Zika virus inhibition assay (AID 1347394); further: series mostly up to about 46 µM; nearly all actives have a fitted effect of over 60% in size
Procedure, shortened: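 This cytotoxicity counterscreen uses African green monkey Vero 766 cells in the absence of Zika virus. Compounds are incubated with cells for 72 h, and ATP-based luminescence reports viability.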

[14] = qHTS for inhibitors of Wild type Zika virus screened against the NCATS CANVASS Library (AID 1347396);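 further: ATP luminescence of surviving cells so rescue from viral cell killing; series mostly up to about 46 µM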
Procedure, shortened: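 Vero 766 (African green monkey) cells, 1000 per well, attached overnight, then compounds were added in an 11-point series before wild-type Zika virus infection. After 72 h at 37C, cell viability was read as CellTiter Glo luminescence.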

[15] = Viability qHTS for inhibitors of the SERCaMP assay screened against the NCATS CANVASS Library (AID 1347400); further: series mostly up to about 92 µM; nearly all actives have a fitted effect of over 70% in size
Procedure, shortened: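 CellTiter-Glo luminescence measured cytotoxicity after 48 h at 37C of compound treatment (11-point series). Cells were SH-SY5Y-GLuc SERCaMP MJH297 derivatives, seeded at 1000 per well 4 h beforehand.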

[16] = Redox Reaction Profiling qHTS: Assay Interference Panel against the NCATS CANVASS Library (AID 1347401)
Procedure, shortened: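 Redox-cycling liability assessed as DTT-driven conversion of resazurin (5 uM, with 200 uM DTT, HEPES pH 7.3) to fluorescent resorufin. Fluorescence at 525/598 nm measured initially and after 15 min dark incubation.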

Measured: outcome

Protein phosphatase 1D (Homo sapiens), sequence (O15297 whole entry, looked up): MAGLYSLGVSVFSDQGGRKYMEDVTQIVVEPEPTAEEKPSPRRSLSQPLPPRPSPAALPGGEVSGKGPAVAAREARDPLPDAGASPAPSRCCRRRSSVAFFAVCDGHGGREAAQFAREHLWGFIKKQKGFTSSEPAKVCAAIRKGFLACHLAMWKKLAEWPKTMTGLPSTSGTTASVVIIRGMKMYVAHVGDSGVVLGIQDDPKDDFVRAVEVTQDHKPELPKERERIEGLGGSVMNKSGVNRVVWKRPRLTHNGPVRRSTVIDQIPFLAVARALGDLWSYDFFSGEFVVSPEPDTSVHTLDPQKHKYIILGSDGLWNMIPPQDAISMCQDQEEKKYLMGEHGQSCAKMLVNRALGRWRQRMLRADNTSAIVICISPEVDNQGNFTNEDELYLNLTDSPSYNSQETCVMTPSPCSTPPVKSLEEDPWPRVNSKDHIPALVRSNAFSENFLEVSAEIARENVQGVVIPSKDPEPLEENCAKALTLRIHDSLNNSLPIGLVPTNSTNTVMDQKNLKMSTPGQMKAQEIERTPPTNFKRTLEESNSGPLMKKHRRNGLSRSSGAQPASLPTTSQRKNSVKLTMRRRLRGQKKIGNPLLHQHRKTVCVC
Calcium and integrin-binding protein 1 (Homo sapiens), sequence (Q99828 whole entry, looked up): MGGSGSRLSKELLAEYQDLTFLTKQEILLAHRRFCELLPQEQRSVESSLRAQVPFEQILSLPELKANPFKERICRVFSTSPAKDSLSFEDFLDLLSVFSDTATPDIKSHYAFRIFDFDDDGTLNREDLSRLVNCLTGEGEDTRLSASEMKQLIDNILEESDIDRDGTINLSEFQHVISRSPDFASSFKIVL

O=S1(=O)OC(c2ccc(O)cc2)(c2ccc(O)cc2)c2ccccc21
inactive: [1] | [2] | [3] | [4]

CN/C(=C\[N+](=O)[O-])NCCSCc1csc(CN(C)C)n1
inactive: [1] | [2] | [3] | [4] | [5]

Cc1onc(-c2ccccc2)c1-c1ccc(S(N)(=O)=O)cc1
inactive: [1] | [6] | [2] | [3] | [4] | [5]

C=CCOc1ccccc1OCC(O)CNC(C)C (configuration not stated)
inactive: [1] | [2] | [3] | [4]

CCCCCOC(=O)Nc1nc(=O)n([C@@H]2O[C@H](C)[C@@H](O)[C@H]2O)cc1F
inactive: [1] | [6] | [2] | [3] | [4] | [5]

CC[C@H](C)[C@H](N)C(=O)O
inactive: [1] | [2] | [3] | [4] | [5]

O=C(O)/C=C/c1ccc(Cn2ccnc2)cc1
inactive: [1] | [6] | [2] | [3] | [4] | [5]

COc1ccccc1OC(=O)Oc1ccccc1OC
inactive: [1] | [2] | [3] | [4] | [5]

CC(O)CCCCn1c(=O)c2c(ncn2C)n(C)c1=O (configuration not stated)
inactive: [1] | [2] | [3] | [4] | [5]

CN1CCN(C(=O)C2CCCCC2)CC1
inactive: [1] | [2] | [3] | [4] | [5]

C[C@@H](N)C(=O)O
inactive: [1] | [2] | [3] | [4] | [5]

O=c1[nH]c2cc(C(F)(F)F)c(N3CCOCC3)cc2n(CP(=O)(O)O)c1=O
inactive: [1] | [2] | [3] | [4] | [5]

O=C1CC[C@@H](C(=O)O)N1
inactive: [1] | [2] | [3] | [4]

Cc1ccc(S(=O)(=O)NC(=O)NC2CCCCC2)cc1
inactive: [1] | [2] | [3] | [4] | [5]

COc1ccc(NS(=O)(=O)c2ccc(N)cc2)nn1
inactive: [1] | [2] | [3] | [4]

Cc1ccccc1N=Nc1ccc(N=Nc2c(O)ccc3ccccc23)c(C)c1
inactive: [1] | [2] | [3] | [4] | [5]

C/C=C/C(=O)N(CC)c1ccccc1C
inactive: [1] | [6] | [2] | [3] | [4] | [5]

COC(=O)N/N=C/c1c[n+]([O-])c2ccccc2[n+]1[O-]
inactive: [1] | [2] | [3] | [4] | [5]

NNC(=O)CP(=O)(c1ccccc1)c1ccccc1
inactive: [1] | [2] | [3] | [4] | [5]

O=C(CCBr)N1CCN(C(=O)CCBr)CC1
inactive: [1] | [2] | [3] | [4] | [5]

OCc1ccc(Cl)cc1Cl
inactive: [1] | [2] | [3] | [4] | [5]

COC(=O)c1ccc(O)cc1
inactive: [1] | [2] | [3] | [4]

O=c1[nH]c(=O)n([C@H]2C[C@H](O)[C@@H](CO)O2)cc1I
inactive: [1] | [6] | [2] | [3] | [4] | [5]

CCN(CC)S(=O)(=O)c1ccc(C(=O)O)cc1
inactive: [1] | [2] | [3] | [4] | [5]

C=CCNC(N)=S
inactive: [1] | [2] | [3] | [4]

O=C(/C=C/c1ccccc1)OCc1ccccc1
inactive: [1] | [2] | [3] | [4] | [5]

CC(C)(C)NCC(O)COc1cccc2c1CCC(=O)N2 (configuration not stated)
inactive: [1] | [2] | [3] | [4] | [5]

CCOC(=O)[C@H](CCc1ccccc1)N[C@@H](C)C(=O)N1CCC[C@H]1C(=O)O
inactive: [1] | [6] | [3] | [4] | [5]

C[C@@H]1O[C@@H](OC[C@H]2O[C@@H](Oc3c(-c4ccc(O)c(O)c4)oc4cc(O)cc(O)c4c3=O)[C@H](O)[C@@H](O)[C@@H]2O)[C@H](O)[C@H](O)[C@H]1O
not listed: [2] | [6]
inactive: all other assays above

CC[C@]12CCCN3CCc4c(n(c5ccccc45)[C@@](O)(C(=O)OC)C1)[C@@H]32
inactive: [1] | [2] | [3] | [4] | [5]

Cc1ccsc1C(=CCCN1CCC[C@@H](C(=O)O)C1)c1sccc1C
inactive: [1] | [6] | [3] | [4] | [5]

O=C(O)CCCCC1CCSS1 (configuration not stated)
inactive: [1] | [2] | [3] | [4]

O=C(NCN1CCOCC1)c1cnccn1
inactive: [1] | [2] | [3] | [4] | [5]

CCC(C)(CN(C)C)OC(=O)c1ccccc1 (configuration not stated)
inactive: [1] | [2] | [3] | [4] | [5]

CN1CCCN=C1COC(=O)C(O)(c1ccccc1)C1CCCCC1 (configuration not stated)
inactive: [1] | [2] | [3] | [4] | [5]
